Columns and labels:
Conditions in all cases: concentration: 1 μM, replicates: in singlicate; n = 1
SNARK = tested on: T1, SNARK
T1 construct: gene NUAK2

SNRK = tested on: SNRK
SRC = tested on: SRC
SRMS = tested on: SRMS
SRPK1 = tested on: SRPK1
SRPK2 = tested on: SRPK2
SRPK3 = tested on: SRPK3
STK16 = tested on: STK16
STK33 = tested on: STK33
STK35 = tested on: STK35
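Note: KINOMEscan kinase panel screen.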

SMILES	%Inh (SNARK) [%]	%Inh (SNRK) [%]	%Inh (SRC) [%]	%Inh (SRMS) [%]	%Inh (SRPK1) [%]	%Inh (SRPK2) [%]	%Inh (SRPK3) [%]	%Inh (STK16) [%]	%Inh (STK33) [%]	%Inh (STK35) [%]
Cc1ccc(F)c(C(=O)Nc2cccc(-c3nn4ccccc4c3-c3ccnc(Nc4cccc(F)c4)n3)c2)c1F [GSK361061]	11	0	25	44	15	0	25	5	4	33
Cc1cccc(NC(=O)Nc2ccc(Oc3ncnc4ccn(C)c34)cc2)c1	0	0	0	0	11	0	0	0	0	0
O=C(O)C(F)(F)F.O=C(O)C(F)(F)F.O=c1[nH]ccc2nc(N[C@@H]3CCCNC3)nc(Nc3ccc(S(=O)(=O)N4CCOCC4)cc3)c12 [GSK2177277]	99.6	72	96.7	0	100	65	95.2	99.3	98.6	98
O=C(Nc1cccc(-c2nn3ccccc3c2-c2ccnc(Nc3cccc(C(F)(F)F)c3)n2)c1)c1c(F)cccc1F [GSK292658]	9	15	15	22	12	0	17	0	4	20
Cl.Cl.NCC(NC(=O)c1cc(-c2ccccc2)c(-c2ccnc3[nH]ccc23)s1)c1ccccc1 (stereo not drawn) [GSK1321561]	50	0	69	0	53	0	0	3	100	0
Cl.NC(=O)c1cccc(Nc2nccc(Nc3ccc(Oc4c(Cl)cccc4Cl)c(Cl)c3)n2)c1 [GW659009]	1	5	18	19	37	0	6	35	0	0
FC(F)(F)c1ccc(/C=C/c2cncnc2Nc2ccc3[nH]c(Cc4ccccc4)nc3c2)cc1 [GW709199]	45	0	1	0	21	56	2	0	0	0
NCCCC(NC(=O)c1cc(Br)c(-c2ccnc3[nH]ccc23)s1)c1ccccc1.O=C(O)C(F)(F)F.O=C(O)C(F)(F)F (stereo not drawn) [GSK1287544]	88	6	0	0	70	12	57	60	91.5	0
Cc1occc1-c1ncc(OC[C@@H](N)Cc2c[nH]c3ccccc23)cc1-c1ccc2[nH]nc(C)c2c1.O=C(O)C(F)(F)F [GSK682037]	60	0	65	0	54	0	70	0	86	69
